The whole screen tested about 320,000 compounds, of which about 2,200 (0.69%) were called active.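 How the source made its calls: active means inhibition above the mean of all tested compounds plus 3 SD, cutoff set per campaign (cut at about 30% in these data); inactive means the rest.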 Many of the other results were omitted from the sample, so actives are more common in it than they were.
The compounds below were run against Bcl-2-like protein 1 (Homo sapiens) (UniProt Q07817) (assay: Bcl-xL/Bim BH3 interaction blockers – biochemical, fluorescence polarization, HTS, primary screen (AID 2129;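 further: 0% = DMSO wells and 100% = unlabeled Bim-BH3 peptide competitor; inhibitors lower millipolarization by displacing the labeled peptide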)). Conditions: GST-Bcl-xL / FITC-Bim BH3 peptide fluorescence polarization; at 10.9 µM; hits give high values.
Sequence of Bcl-2-like protein 1 (Homo sapiens) (Q07817 whole entry, looked up): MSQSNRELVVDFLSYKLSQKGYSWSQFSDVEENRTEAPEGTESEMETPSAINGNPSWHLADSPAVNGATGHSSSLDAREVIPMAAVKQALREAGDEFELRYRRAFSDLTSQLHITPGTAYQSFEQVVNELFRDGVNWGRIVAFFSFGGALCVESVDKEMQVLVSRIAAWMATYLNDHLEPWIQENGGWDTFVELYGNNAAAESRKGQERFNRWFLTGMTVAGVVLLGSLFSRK

inhibition, active:
CN1CCc2nc(SC(C(=O)O)c3ccccc3)c(C#N)c(-c3cccs3)c2C1 (centres undefined) 31.4%, Cc1nn(Cc2ccccc2)c(C)c1CNC(=O)c1ccc(F)c(S(=O)(=O)N2CCOCC2)c1 114%, Cc1coc2c(O)cc3c(c12)OC1(N2CCCCC2)C(=O)NCCCC31 (centres undefined) 39%, O=C(CCn1c(SCC(=O)c2ccccc2)nc2ccccc2c1=O)NCc1ccc(F)cc1 49.4%, COCCOC(=O)c1sc(=S)n(CCOC)c1N 90.3%, CCCn1c(O)c(CN2CCCC(C)C2)c(C)c(C#N)c1=O (centres undefined) 53.4%, CCCn1c(C2CCCN2c2nc(-c3ccc(C)cc3)cs2)nc2cc(Cl)c(N3CCCCC3)cc21 (centres undefined) 76.7%, CCN(c1ccc2c(c1)OCO2)S(=O)(=O)c1cc(Br)cc2c1N(C(=O)C1CC1)CC2 34%, c1ccc(CSc2nnc(-c3ccco3)c(-c3ccco3)n2)cc1 33.4%

inhibition, inactive:
Cc1ccc(-c2noc(C3CCCN(C(=O)c4cccc(Cl)c4)C3)n2)o1 (centres undefined) -3.97%, Oc1[nH]c2ccc(Br)cc2c1N=Nc1nn[nH]n1 1.22%, O=C(COc1ccc(Cl)cc1)NCCS(=O)(=O)N1CCN(c2ccc(F)cc2)CC1 5.68%, COC(=O)/C=C(\Oc1ccccc1)C1(O)CCCCC1 1.07%, CC1=C(C(=O)OCc2ccccc2)C(c2ccco2)n2ncnc2N1 (centres undefined) 1.01%, CCCOCC(O)CC(CC)C(=O)NNC(=S)Nc1ccccc1 (centres undefined) 2.96%, CCOC(=O)C1=C(O)/C(=C/c2ccc(OCC(=O)Nc3ccc(C)cc3)cc2)N=C1C -2.9%, CCN(CC)CCNc1nc(-c2ccc(OC(F)F)cc2)c(C)s1 4.61%, O=C(CNC(=O)Cc1ccccc1)N=Nc1c(O)[nH]c2ccc(Br)cc12 10.3%, O=C(Cn1cnc2ccccc21)Nc1ccccc1-c1ccccc1 7.35%, C/C(CC(=O)NC(C)c1ccccc1)=N\NC(N)=S (centres undefined) 4.39%, Cc1c(NC(=O)CSc2nnc(-c3cccnc3)n2N)c(=O)n(-c2ccccc2)n1C -1.43%, O=C(CSc1n[nH]c(-c2cccnc2)n1)Nc1ccc(Cl)cc1 2.31%, Cc1c(C(=O)NC(C)C2CC3CCC2C3)cccc1[N+](=O)[O-] (centres undefined) 0.81%, Cc1cc2occ(CC(=O)NNC(=O)c3ccccc3F)c2cc1C 0.46%, O=C(COC(=O)/C=C/c1nc2ccccc2s1)Nc1ccccc1Oc1ccccc1 -1.24%, CC(=O)NNC(=O)c1csc(Cc2c(Cl)sc3ccc(Cl)cc23)n1 1.7%, Cn1sc(=O)c2cc(S(=O)(=O)NC3CC3)ccc21 2.2%, COc1cc(SC)ccc1C(=O)Nc1cc(C)ccn1 -0.05%, C=CCNc1nnc(C)c2ccccc12 1.09%, COc1ccccc1N1CCN(c2nc(C)cc(=O)[nH]2)CC1 1.46%, COc1ccccc1N1CC(C(=O)NCCN2C(=O)S/C(=C\c3cccnc3)C2=O)CC1=O (centres undefined) 9.93%, CC(C)(C)CC(C)(C)NCC(O)COCCOc1ccc(Br)cc1 (centres undefined) -1.57%, COc1ccc(NC(=O)c2sccc2SCC#N)cc1 8.42%, COC1=C(N2CCOCC2)C(=O)c2ccccc2C1=O 1.64%, COc1ccc(-n2ncc3c2CC(C)(C)CC3NC(=O)CCc2c(C)nn(C)c2C)cc1 (centres undefined) 6.1%, NS(=O)(=O)c1ccc(NC(=O)COC(=O)c2cc3ccccc3oc2=O)cc1 3.99%, O=C(NCC1(N2CCCCC2)CCCCC1)c1ccc(NS(=O)(=O)c2ccc(F)cc2)cc1 5.4%, Cn1c(CC(=O)NNC(=O)c2ccccc2F)nc2ccccc21 4.35%, C/C(Cl)=C\Cn1c(Nc2cccc(C)c2)nc2c1c(=O)n(C)c(=O)n2C 3.4%, COc1ccc(C(=O)N(CCN2CCOCC2)CC(=O)NC2CCCC2)cc1OC -2.67%, COc1ccc(C(=O)C2CCCN(C(=O)c3ccc(OC)o3)C2)c(C)c1 (centres undefined) 7.44%, Oc1ccc(C2Nc3cccc4cccc(c34)N2)cc1 15.2%, O=C(Nn1c(SCc2ccc([N+](=O)[O-])cc2)nc2ccccc2c1=O)c1ccc(F)cc1 -2.84%, COc1ccc(S(=O)(=O)Nc2cc(C)on2)cc1NC(C)=O 3.59%, COC(=O)CCCC1=CC2=CC(=O)C(C)(OC(=O)c3cccs3)C(=O)C2=CN1CC1CC1 (centres undefined) 13.4%, C#CCOCCOCCOCCNc1nc(N2CCN(C(=O)C([C@@H](C)CC)n3cc(C(N)COC(=O)C(F)(F)F)nn3)CC2)nc(N2CCN(C(=O)[C@H](Cc3ccc(O)cc3)n3cc(C(N)[C@H](C)CC)nn3)CC2)n1 (some centres undefined) 14.5%, Cc1cc(N2CCN(S(=O)(=O)c3ccc(C)c(C)c3)CC2)c2ccccc2n1 1.43%, CN1CCN(S(=O)(=O)c2cccc(C(=O)O)c2)CC1 6.51%, O=C(Cn1cc(C(F)(F)F)ccc1=O)N/N=C/c1ccc(Cl)cc1Cl 4.51%, O=C(N1CCCCC1)N1CCN(C(=O)N2CCCCC2)CC1 6.91%, O=C(c1cccs1)n1nc(NCc2ccccc2)nc1NCc1ccccc1 -2.31%, CC1(C)CCc2nc(SCc3ccccc3)c(C#N)cc2C1 4.14%, Fc1c(F)c(C(F)(F)F)c(F)c(F)c1N1CCN(c2ccc3nnc(C(F)(F)F)n3n2)CC1 3.95%, CC1CC(C)CN(S(=O)(=O)c2cccc3nonc23)C1 (centres undefined) 3.55%

From PubChem BioAssay AID2129 (The Scripps Research Institute Molecular Screening Center, 2009)
